According to PubChem BioAssay:

test system: Inhibin beta A chain (activin A); experiment: small molecules binding activin A – biochemical, small-molecule microarray, 635 nm fluorescence scan, primary screen (AID 1107); conditions: INHBA, higher = more signal;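 further: mouse activin A protein probed at 4.33 µg/mL on printed slides; score merges bound-protein fluorescence near 667 nm with spot signal-to-noise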

Compared with `CCCCC(=C=CC[C@@H](O)c1ccccc1OCCO)CCO`, `C=C(CCCC)C(=O)CC[C@H](OC(C)=O)c1cccc(OCCO)c1` is lower in composite z-score: 0.857 for the first, -0.162 for the second.

First: COc1ccc(C(O)C2C=CC3C(=O)NC(=O)C3N2Nc2ccccn2)c2ccccc12 (stereo unspecified)
Second: CC(=O)n1cc(C(O)C2C=CC3C(=O)N(C)C(=O)C3N2Nc2ccccc2)c2ccccc21 (stereo unspecified)
The composite z-score of the first is lower: 0.804 for the first, 1.79 for the second.

Going from `COc1cc(CO)cc(I)c1O[C@H]1C=C(C(=O)NCCO)C[C@@H](N(CCN2CCOCC2)C(=O)C2CCOC2)[C@@H]1O` (stereo partly specified) to `CN1C(=O)C2C=CC(C(O)c3cc(C(F)(F)F)cc(C(F)(F)F)c3)N(N3CCCCC3)C2C1=O` (stereo unspecified), the composite z-score rises from -0.584 to 0.291.

First: COC(=O)[C@@]1(Cc2ccc(F)cc2)[C@H]2c3cc(C(=O)N(C)C)n(Cc4ccc(S(C)(=O)=O)cc4)c3C[C@H]2CN1C(=O)c1ccccc1
Second: CN(C)C(=O)[C@@]1(Cc2ccccc2)N=C(c2ccc(OCCCO)cc2)O[C@H]1c1ccccc1N=[N+]=[N-]
The composite z-score of the first is lower: 0.95 for the first, 0.994 for the second.

Compared with `O=C1O[C@H](c2ccccc2)[C@H](c2ccccc2)N2[C@H]1[C@@H](C(=O)NC[C@H](O)c1ccccc1)[C@]1(C(=O)Nc3ccccc31)[C@H]2c1ccc(OCCO)cc1`, `COCCOC(=O)N1C(=O)[C@@]2(c3cc(C#CC4=CCCCC4)ccc31)[C@H](C(=O)Nc1nc3ccccc3s1)[C@H]1C(=O)O[C@H](c3ccccc3)[C@H](c3ccccc3)N1[C@@H]2c1ccccc1OCCO` is higher in composite z-score: 0.286 for the first, 1.3 for the second.

For `[N-]=[N+]=NCc1ccccc1[C@@H]1OC(c2ccc(OCCCO)cc2)=N[C@]1(CCS(=O)(=O)c1ccccc1)C(=O)NCc1ccccc1`, the composite z-score was 1.07.
